The target in assay [1] is Tumor susceptibility gene 101 protein (Homo sapiens) (UniProt Q99816). Kind of assay: qHTS Assay for Iinhibitors of HIV-1 Budding by Blocking the Interaction of PTAP/TSG101: Hit Validation (AID 651600). Also: % is scaled to controls: 0 for no effect and ±100 for the full control effect; nearly all actives have a fitted effect of over 70% in size. In outline: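 Displacement of a FITC-labeled PTAP-motif peptide (50 nM) from the Tsg101 binding domain (10 uM) was monitored by fluorescence polarization after a 20 min room-temperature incubation.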

The target in assay [2] is Rap guanine nucleotide exchange factor 3 (Homo sapiens) (UniProt O95398). Kind of assay: Confirmatory qHTS for antagonist of cAMP-regulated guanine nucleotide exchange factor 3 (EPAC1) (AID 1645880). Also: nearly all actives have a fitted effect of over 55% in size. Also: potency is read from the fitted curve at half-maximal effect.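 As to activity, negative = inhibition: plate controls were DMSO only for no effect and full effect of the ATA control for full effect.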 The conditions noted are these: EPAC1 Rap1B-BODIPY-GDP exchange, fluorescence; activity, negative = inhibition: at 115 µM (top of the series). In outline:
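Nucleotide exchange uses 100 nM EPAC1, 250 nM RAP1B-BODIPY-GDP and 50 uM GDP, with compounds in a concentration-titration series. After 5 min at room temperature, fluorescence (480 nm ex/540 nm em) is read every 5 min for 30 min. Data are normalized to control ATA and DMSO.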

The target is the same in assay [3]. Kind of assay: Confirmatory qHTS for agonist of cAMP-regulated guanine nucleotide exchange factor 3 (EPAC1) (AID 1645881). Also: nearly all actives have a fitted effect of over 75% in size. Also: potency is read from the fitted curve at half-maximal effect.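 As to activation: EPAC1 catalysed release of BODIPY-GDP from Rap1B seen as fluorescence loss; 100% = effect of cAMP agonist control.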
The target of assay [4] is Rap guanine nucleotide exchange factor 4 (Homo sapiens) (UniProt Q8WZA2). Briefly: Confirmatory qHTS for agonist of cAMP-regulated guanine nucleotide exchange factor 4 (EPAC2) (AID 1645884).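 Also: nucleotide exchange releases bodipy-GDP from Rap1 and this lowers its fluorescence; nearly all actives have a fitted effect of over 65% in size.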 Also: potency is read from the fitted curve at half-maximal effect. As to activation: % is scaled to controls: 0 for no effect and ±100 for the full control effect.
Assay [5] has the same target. Kind of assay: Confirmatory qHTS for antagonist of cAMP-regulated guanine nucleotide exchange factor 4 (EPAC2) (AID 1645885). Also: nearly all actives have a fitted effect of over 25% in size. Also: potency is read from the fitted curve at half-maximal effect.
In assay [6] the target is Rap guanine nucleotide exchange factor 3 (Homo sapiens) (UniProt O95398). Kind of assay: Counterscreen qHTS for antagonist of cAMP-regulated guanine nucleotide exchange factor 3 (EPAC1) (AID 1645888).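 Also: fluorescence loss as bound BODIPY-GDP is released from Rap1B; % of control where 0% means no effect.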 In outline:
(§1)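 Rap1B-BODIPY-GDP 250 nM + GDP 50 uM; cpds 7-pt, final 9.74 nM–152 uM (activator mode) or from 7.32 nM upwards (inhibitor mode); RT; FI 480/540 nm at 5 and 30 min, then ± cAMP, reread.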

For assay [7] the target is unchanged. Briefly: Counterscreen qHTS for agonist of cAMP-regulated guanine nucleotide exchange factor 3 (EPAC1) (AID 1645889). Also: nearly all actives have a fitted effect of over 40% in size. Also: potency is read from the fitted curve at half-maximal effect. As to activation: % of control where 0% means no effect. In outline: as §1
A short description of assay [8]: qHTS for Inhibitors of the vitamin D receptor (VDR): Hit Validation using a Texas Red Assay (AID 602201). Also: % is scaled to controls: 0 for no effect and ±100 for the full control effect. In outline: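 After a 2-hour room-temperature incubation, polarization of Texas-Red emission was read (Ex 595 nm/Em 615 nm). Final mix contained 7 nM Texas Red, 1.5 uM VDR-LBD and LG19078.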
In assay [9] the target is ATPase family AAA domain-containing protein 5 (Homo sapiens) (UniProt Q96QE3). Kind of assay: HTS assay for small molecules that inhibit ELG1-dependent DNA repair in human embryonic kidney (HEK293T) cells expressing luciferase-tagged ELG1: Hit Confirmation (AID 624248). Also: potency is read from the fitted curve at half-maximal effect; nearly all actives have a fitted effect of over 55% in size. The conditions noted are these: HEK293T ELG1-luciferase levels, luminescence; cells co-treated with 5-fluorouridine. In outline:
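Suppression of ELG1-luciferase signal was read by ONE-Glo luminescence in HEK293T reporter cells after 16 h at 37 C co-treatment with compound and 5-fluorouridine as DNA-damaging agent.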

Assay [10] shares this target. Kind of assay: qHTS screen for small molecules that inhibit ELG1-dependent DNA repair in human embryonic kidney (HEK293T) cells expressing luciferase-tagged ELG1: Hit Confirmation using MMS Stimulated ELG1 (AID 624249). Also: potency is read from the fitted curve at half-maximal effect; nearly all actives have a fitted effect of over 60% in size. In outline: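 Under DNA damage from MMS (final 10 µM), compounds act on ELG1-luc HEK293T cells over 16 h. Decreased luciferase, detected with Amplight, indicates inhibition of the ELG1 response.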

Assay [11] can be described thus: qHTS screen for small molecules that inhibit ELG1-dependent DNA repair: Hit Confirmation with MMS Viability (AID 624251). Also: % is scaled to controls: 0 for no effect and ±100 for the full control effect; nearly all actives have a fitted effect of over 60% in size. In outline: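 Luminescent ATP read-out (CellTiter-Glo) gives viability of ELG1-luc HEK293T cells exposed to compounds together with 10 µM methyl methanesulfonate for 16 h.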
A short description of assay [12]: AP1 Signaling Pathway (AID 357; active = well fitted curve in either direction with a large enough effect, not every such curve was filed as active;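 also: ME-180 reporter cells stimulated with EGF at its EC50 level; % is scaled to controls: 0 for no effect and ±100 for the full control effect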). The following applies: ME-180 AP-1-bla reporter, EGF-induced, beta-lactamase ratio, 5 h; at 7.69 µM (top of the series) unless noted. In outline:
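Titration-series screen for positive or negative modulators of EC50 EGF-induced signaling in ME-180 cells carrying an AP-1-driven beta-lactamase reporter. After 5 hours at 37 degrees Celsius, CCF4 460nm/530nm emission ratio gave %Activity; AC50 values derived.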

The nature of assay [13]: Stat Signaling Pathway (AID 446; active = well fitted curve in either direction with a large enough effect, not every such curve was filed as active;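 also: ME-180 cervical cancer cells given 40 pM IL-6 alongside compound; SIE-controlled beta-lactamase reporter measured as 460/530 nm FRET emission ratio; % is scaled to controls: 0 for no effect and ±100 for the full control effect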). In outline:
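Reporter line: ME-180 cervical carcinoma, SIE-beta-lactamase. Treatment: compound with 40 pM IL-6, 5 hrs, 37 C, in low-serum OPTI-MEM with 10 mM HEPES pH 7.3. Detection: 460/530 nm fluorescence.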

The target of assay [14] is Glucocorticoid receptor (Homo sapiens) (UniProt P04150). Kind of assay: GR-GFP Redistribution (AID 450;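 active = compounds whose dose series gives a full or clear partial fitted curve of increased nuclear translocation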; also: potency is read from the fitted curve at half-maximal effect). The conditions noted are these: U2OS GR-GFP nuclear translocation, laser cytometry, 2 h.
Assay [15] can be described thus: qHTS Assay for Identification of Small Molecule Agonists for Hypoxia Response Element Signaling Pathway (AID 914; active = well fitted activation curve with a large enough effect in the signal ratio, with a control signal flat, not every such curve was filed as active; the % refers to the signal ratio; also: potency is read from the fitted curve at half-maximal effect). The conditions noted are these: ME-180 (cervical carcinoma) HRE-bla reporter, beta-lactamase ratio, CoCl2, 17 h; activation: hits give high values. In outline: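 qHTS titration; ME-180 HRE-bla cells; EC50 CoCl2 co-treatment, 17 h at 37 degrees Celsius; CCF4 dye, ex 405nm, em 460nm and 530nm; %Activity from ratio; AC50.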

For assay [16], the target named is DNA polymerase iota (Homo sapiens) (UniProt Q9UNA4). Briefly: qHTS for Inhibitors of Polymerase Iota: Confirmatory Assay for Cherry-picked Compounds (AID 720496). Also: potency is read from the fitted curve at half-maximal effect. The following applies: Pol iota primer extension, TAMRA/BHQ fluorescence. In outline: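 Step 1: 10 nM Pol iota with compound, 15 min, room temperature. Step 2: 50 nM final quenched DNA substrate added. Step 3: fluorescence (ex 525, em 598 nm) read at 0 and after 10 min.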

Assay [17] deals with DNA polymerase eta (Homo sapiens) (UniProt Q9Y253). Kind of assay: qHTS for Inhibitors of Polymerase Eta: Confirmatory Assay for Cherry-picked Compounds (AID 720502). Also: potency is read from the fitted curve at half-maximal effect. The conditions noted are these: Pol eta primer extension, TAMRA/BHQ fluorescence, 10 min. In outline: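 Strand-displacement fluorescence (525 nm excitation, 598 nm emission) was read kinetically at 0 and 10 min after adding 50 nM final TAMRA-reporter/BHQ-2-template substrate. Beforehand, 10 nM Pol eta had been exposed to compound for 15 min at room temperature.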

Each structure is given as a SMILES string. A number with no mark means an inactive call. Inconclusive results are not listed. This is one part of the list. The source made the active and inactive calls. Unless noted, calls follow the shape of the dose curve; as a rule, active = well fitted curve in the direction sought with a large enough effect; inconclusive = small, poorly fitted or top-dose-only effect, or another doubt; inactive = no such curve, though single readings can be large; an effect the other way counts as inactive or inconclusive. A value given as a limit tells only on which side of the number the result lay.

Sequence of Rap guanine nucleotide exchange factor 4 (Homo sapiens) (Q8WZA2 whole entry, looked up): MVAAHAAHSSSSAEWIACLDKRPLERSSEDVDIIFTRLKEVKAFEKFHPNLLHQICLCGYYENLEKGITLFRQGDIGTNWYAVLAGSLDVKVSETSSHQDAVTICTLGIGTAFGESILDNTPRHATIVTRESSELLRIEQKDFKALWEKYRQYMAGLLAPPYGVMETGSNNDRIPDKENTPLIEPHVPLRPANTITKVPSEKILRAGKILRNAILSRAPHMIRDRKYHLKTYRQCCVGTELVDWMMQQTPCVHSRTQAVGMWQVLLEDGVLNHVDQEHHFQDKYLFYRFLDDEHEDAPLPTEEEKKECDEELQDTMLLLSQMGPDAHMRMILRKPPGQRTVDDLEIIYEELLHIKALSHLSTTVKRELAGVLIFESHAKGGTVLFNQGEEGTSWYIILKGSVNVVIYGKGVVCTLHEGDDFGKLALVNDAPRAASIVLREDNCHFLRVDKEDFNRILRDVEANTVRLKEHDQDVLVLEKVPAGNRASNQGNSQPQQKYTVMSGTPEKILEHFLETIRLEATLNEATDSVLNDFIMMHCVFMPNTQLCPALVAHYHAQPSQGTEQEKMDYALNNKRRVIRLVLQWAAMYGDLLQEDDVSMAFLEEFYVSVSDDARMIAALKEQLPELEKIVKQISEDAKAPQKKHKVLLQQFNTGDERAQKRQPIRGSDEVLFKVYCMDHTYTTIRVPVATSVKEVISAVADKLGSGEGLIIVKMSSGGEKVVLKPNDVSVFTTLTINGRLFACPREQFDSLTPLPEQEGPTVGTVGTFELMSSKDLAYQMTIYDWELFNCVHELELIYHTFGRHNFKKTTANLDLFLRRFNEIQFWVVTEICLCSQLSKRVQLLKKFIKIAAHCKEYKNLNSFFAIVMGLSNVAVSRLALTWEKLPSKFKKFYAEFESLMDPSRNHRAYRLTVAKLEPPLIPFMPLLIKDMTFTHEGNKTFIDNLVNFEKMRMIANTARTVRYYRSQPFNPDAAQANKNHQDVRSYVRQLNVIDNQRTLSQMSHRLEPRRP
Sequence of Rap guanine nucleotide exchange factor 3 (Homo sapiens) (O95398 whole entry, looked up): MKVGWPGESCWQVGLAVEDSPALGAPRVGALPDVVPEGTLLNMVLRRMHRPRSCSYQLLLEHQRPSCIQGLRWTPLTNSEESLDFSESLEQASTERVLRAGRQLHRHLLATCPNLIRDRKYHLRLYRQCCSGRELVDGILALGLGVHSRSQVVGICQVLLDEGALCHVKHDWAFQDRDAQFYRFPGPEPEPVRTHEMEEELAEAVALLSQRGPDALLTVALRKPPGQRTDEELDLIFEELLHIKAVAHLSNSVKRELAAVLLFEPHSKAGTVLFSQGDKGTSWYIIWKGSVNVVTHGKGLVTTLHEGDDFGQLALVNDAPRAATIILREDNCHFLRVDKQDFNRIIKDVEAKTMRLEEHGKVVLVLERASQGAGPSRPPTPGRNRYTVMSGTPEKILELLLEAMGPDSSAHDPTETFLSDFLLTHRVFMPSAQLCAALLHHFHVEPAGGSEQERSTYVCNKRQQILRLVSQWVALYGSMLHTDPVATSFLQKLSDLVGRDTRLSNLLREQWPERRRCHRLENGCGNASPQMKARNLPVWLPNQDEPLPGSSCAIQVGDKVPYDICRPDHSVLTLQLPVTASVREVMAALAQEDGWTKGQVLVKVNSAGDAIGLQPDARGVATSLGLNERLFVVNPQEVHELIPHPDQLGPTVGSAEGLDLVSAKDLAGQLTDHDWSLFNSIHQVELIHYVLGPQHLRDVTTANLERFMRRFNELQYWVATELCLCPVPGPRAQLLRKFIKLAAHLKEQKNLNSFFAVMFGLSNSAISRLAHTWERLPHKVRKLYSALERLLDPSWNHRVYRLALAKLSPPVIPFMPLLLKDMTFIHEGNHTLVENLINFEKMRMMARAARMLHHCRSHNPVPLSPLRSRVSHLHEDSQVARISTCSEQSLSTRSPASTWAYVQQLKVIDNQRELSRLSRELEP
Sequence of ATPase family AAA domain-containing protein 5 (Homo sapiens) (Q96QE3 whole entry, looked up, the tested form may be a part): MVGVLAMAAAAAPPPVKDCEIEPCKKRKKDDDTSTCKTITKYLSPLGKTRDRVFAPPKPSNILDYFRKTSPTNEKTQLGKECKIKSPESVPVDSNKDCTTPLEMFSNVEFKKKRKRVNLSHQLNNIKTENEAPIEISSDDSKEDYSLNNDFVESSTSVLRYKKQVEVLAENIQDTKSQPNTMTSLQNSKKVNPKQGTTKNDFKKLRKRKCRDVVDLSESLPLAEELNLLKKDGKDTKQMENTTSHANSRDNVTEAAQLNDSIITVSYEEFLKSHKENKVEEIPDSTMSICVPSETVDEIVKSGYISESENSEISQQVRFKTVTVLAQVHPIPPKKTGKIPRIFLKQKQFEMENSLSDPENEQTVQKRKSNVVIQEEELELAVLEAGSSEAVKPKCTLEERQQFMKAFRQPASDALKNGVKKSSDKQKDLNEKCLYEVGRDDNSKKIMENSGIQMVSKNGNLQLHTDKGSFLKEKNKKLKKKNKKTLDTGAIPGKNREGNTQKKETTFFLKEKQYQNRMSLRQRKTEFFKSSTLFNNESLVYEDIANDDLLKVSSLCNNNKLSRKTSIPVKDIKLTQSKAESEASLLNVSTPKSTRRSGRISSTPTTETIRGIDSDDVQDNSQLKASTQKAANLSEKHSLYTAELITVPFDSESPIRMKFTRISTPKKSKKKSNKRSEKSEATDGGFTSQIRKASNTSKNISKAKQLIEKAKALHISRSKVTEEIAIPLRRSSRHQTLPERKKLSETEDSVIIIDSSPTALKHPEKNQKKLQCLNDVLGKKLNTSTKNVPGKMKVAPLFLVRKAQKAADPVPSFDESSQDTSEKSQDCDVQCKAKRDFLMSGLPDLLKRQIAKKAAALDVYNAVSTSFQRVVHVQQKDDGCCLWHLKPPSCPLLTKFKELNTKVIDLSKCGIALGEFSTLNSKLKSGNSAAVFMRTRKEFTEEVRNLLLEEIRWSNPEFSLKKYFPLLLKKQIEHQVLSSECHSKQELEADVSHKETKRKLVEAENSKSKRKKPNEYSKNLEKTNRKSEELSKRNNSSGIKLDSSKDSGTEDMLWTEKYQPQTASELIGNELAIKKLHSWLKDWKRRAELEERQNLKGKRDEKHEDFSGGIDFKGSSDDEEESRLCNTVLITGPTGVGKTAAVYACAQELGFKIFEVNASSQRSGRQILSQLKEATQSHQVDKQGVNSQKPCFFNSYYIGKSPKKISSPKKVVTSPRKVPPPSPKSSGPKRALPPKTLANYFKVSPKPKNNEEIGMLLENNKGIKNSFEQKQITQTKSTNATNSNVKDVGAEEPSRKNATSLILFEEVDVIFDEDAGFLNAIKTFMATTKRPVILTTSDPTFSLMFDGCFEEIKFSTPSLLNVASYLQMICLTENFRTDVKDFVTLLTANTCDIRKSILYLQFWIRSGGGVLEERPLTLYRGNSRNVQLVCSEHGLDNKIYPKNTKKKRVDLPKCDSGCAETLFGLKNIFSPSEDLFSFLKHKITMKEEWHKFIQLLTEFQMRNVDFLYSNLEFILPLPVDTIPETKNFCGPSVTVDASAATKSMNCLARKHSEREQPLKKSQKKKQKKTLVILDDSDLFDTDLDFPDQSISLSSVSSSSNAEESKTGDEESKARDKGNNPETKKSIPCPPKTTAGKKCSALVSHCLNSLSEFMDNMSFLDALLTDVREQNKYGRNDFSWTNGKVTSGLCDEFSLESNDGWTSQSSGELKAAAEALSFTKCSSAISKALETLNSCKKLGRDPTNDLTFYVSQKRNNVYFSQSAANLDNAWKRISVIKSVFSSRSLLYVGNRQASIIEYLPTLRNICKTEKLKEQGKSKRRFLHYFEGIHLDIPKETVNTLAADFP
Sequence of DNA polymerase iota (Homo sapiens) (Q9UNA4 whole entry, looked up): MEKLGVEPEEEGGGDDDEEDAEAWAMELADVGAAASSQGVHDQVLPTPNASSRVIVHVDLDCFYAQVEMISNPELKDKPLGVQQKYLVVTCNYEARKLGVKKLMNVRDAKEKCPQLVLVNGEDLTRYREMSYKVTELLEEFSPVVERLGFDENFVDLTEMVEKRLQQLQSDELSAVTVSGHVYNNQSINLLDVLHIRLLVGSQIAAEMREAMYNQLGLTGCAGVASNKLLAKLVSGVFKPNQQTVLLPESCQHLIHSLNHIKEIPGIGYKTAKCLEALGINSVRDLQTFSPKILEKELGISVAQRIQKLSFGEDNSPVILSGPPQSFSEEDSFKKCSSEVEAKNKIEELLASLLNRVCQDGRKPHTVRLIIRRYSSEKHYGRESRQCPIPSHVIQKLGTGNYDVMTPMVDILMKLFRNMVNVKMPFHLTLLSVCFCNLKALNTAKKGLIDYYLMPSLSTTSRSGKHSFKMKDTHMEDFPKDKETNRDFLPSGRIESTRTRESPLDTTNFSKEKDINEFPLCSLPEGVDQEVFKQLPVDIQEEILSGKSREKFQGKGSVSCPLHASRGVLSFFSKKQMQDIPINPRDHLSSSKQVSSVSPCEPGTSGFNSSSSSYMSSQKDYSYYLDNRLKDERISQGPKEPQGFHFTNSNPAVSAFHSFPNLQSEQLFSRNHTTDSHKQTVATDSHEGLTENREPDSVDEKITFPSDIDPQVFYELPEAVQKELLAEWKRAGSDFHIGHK
Sequence of Tumor susceptibility gene 101 protein (Homo sapiens) (Q99816 whole entry, looked up, the tested form may be a part): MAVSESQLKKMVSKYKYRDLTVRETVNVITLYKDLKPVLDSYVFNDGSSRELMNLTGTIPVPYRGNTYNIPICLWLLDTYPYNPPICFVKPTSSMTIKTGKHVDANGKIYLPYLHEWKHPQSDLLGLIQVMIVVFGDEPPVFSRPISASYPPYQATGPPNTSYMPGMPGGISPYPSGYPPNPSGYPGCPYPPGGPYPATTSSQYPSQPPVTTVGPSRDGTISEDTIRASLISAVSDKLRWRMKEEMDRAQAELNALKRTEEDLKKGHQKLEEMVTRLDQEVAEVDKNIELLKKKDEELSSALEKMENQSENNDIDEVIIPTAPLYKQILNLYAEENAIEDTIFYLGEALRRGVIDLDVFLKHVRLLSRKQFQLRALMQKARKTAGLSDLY

`N#CC(C(=O)NCc1ccccc1)c1nc2ccccc2nc1N1CCCC1` (stereo not given): the Potency entry in assay [1], in assay [2], in assay [6] and in [7] was “inactive” each time. Further, the Potency in assay [3] is 100 µM (active); in assay [4], 89.1 µM (active); in assay [5] it was 75.7 µM (active).
In the case of `Cc1[nH]n(-c2ncc(-c3ccccc3)s2)c(=O)c1C(c1ccc(Cl)cc1)C(C#N)C#N` (stereo not given), the Potency entry in [8], in assay [3] and in assay [5] was “inactive” in each case. In assay [2], the Potency was 22.4 µM (active). Besides, the activation in assay [4] is -0.2% [at 17.1 µM, percent relative to cAMP agonist control]; in [7] it was 13% [at 30.8 µM]. In assay [6], the activity change, negative = inhibition was -10.4% [at 30.8 µM].
As for `Cc1ccc(C(=O)/C=C/c2cc(Br)cc(Br)c2O)o1`, the Potency entry in [8], in assay [3], in assay [4], in assay [5], in assay [6] and in assay [7] was “inactive” throughout. Further, the Potency in assay [2] was 26.9 µM (active).
For `COc1ccc(-c2cc(C(=O)N(C)CC(=O)Nc3ccccc3Cl)c3ccccc3n2)cc1OC`, the Potency in assay [9] was 4.99 µM (active); in assay [10] it was 12.5 µM (active). In addition, the molecule was called inactive in assay [11]. Besides, the Potency entry in assay [2], in [3] and in assay [5] was “inactive” in each case. Also, the activation in [4] was 3.75% [at 17.1 µM, percent relative to cAMP agonist control]. The activity change, negative = inhibition in assay [6] was -9.19% [at 30.8 µM].
As for `CCCCCCc1cc2cc(C(=O)NC)c(=N)oc2cc1O`, the activity change, negative = inhibition in [12] was -13% [at 17.2 µM]. The result in assay [13] was inactive. In addition, the Potency is above 20.6 µM in [14], 3.98 µM (active) in assay [15], 89.1 µM (active) in assay [3] and 100 µM (active) in assay [4]. Further, the Potency result in [2], in assay [5] and in assay [6] was “inactive” each time.
`NC1=CC(=O)C(=O)c2cccnc21`: the Potency in assay [16] was 42.3 µM (active); in assay [17], 26.9 µM (active); in assay [2], 10 µM (active). Besides, the Potency result in [3] and in assay [5] was “inactive” each time. Further, the activation in assay [4] was 3.71% [at 17.1 µM, percent relative to cAMP agonist control]; in assay [7], 11.2% [at 30.8 µM]. The activity change, negative = inhibition in assay [6] is -7.69% [at 30.8 µM].
For the molecule `O=C(OCCN1C(=O)c2cccc3c(N4CCOCC4)ccc(c23)C1=O)c1cccc(Cl)c1`, the Potency result in assay [1], in [2] and in [6] was “inactive” in each case. Besides, the Potency in [3] was 89.1 µM (active); in assay [4], 100 µM (active); in [5] it was 75.7 µM (active); in assay [7], 3.16 µM (active).
Take `COc1ccc(S(=O)(=O)/N=C2\C=C(NS(=O)(=O)c3ccccc3)C(=O)c3ccccc32)cc1`: the Potency was 67 µM (active) in assay [16]; 8.49 µM (active) in [2]; 50.1 µM (active) in assay [3]; 100 µM (active) in assay [4]; 10.7 µM (active) in [5]. Moreover, the Potency result in assay [6] and in assay [7] was “inactive” each time.
